PubChem BioAssay (NCATS)
Results filed as inconclusive are left out. Calls of active or inactive are those of the source. The call rests on the fitted dose curve; in most records, active means well fitted cell-killing curve with a large enough effect; inconclusive means small, poorly fitted or top-dose-only effect, or effect the other way; inactive means no such curve, though single readings can be large or run the other way.

Assay: Quantitative High-Throughput drug screen in 47 multiple myeloma cell lines against the NCATS MIPE library collection: L363_DSMZ cell viability assay (AID 1918984)
Conditions: L363 myeloma viability, CellTiter-Glo ATP luminescence, 48 h; series mostly up to 45.8 µM; viability (% of control): at the top concentration
In short: (§1)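 qHTS format: cells plated (500/well), pin-dosed with MIPE 4.0 compounds, kept 48 h at 37 °C. Readout was CellTiter-Glo luminescence, median RLU.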
Further: nearly all actives have a fitted effect of over 40% in size.
Potency means the concentration at half of the fitted maximal effect.

| Compound | viability (% of control) | Potency |
| --- | --- | --- |
| CCCC[N+]1(C)[C@H]2CC(OC(=O)[C@H](CO)c3ccccc3)C[C@H]1[C@H]1O[C@H]12 (stereo partly specified) | 109% (inactive) | – |
| CC1(N2CCC(n3c([C@@H]4CCCNC4)nc4ccccc43)CC2)CCCCCCC1 | – | 6.62 µM (active) |
| CN(C)NC(=O)CCC(=O)O | 107% (inactive) | – |
| O=c1[nH]c2ccccc2n1C1CCN(Cc2ccc(-c3[nH]c4cc5ncnc5cc4nc3-c3ccccc3)cc2)CC1 | – | 5.9 µM (active) |
| CC(C)N(CCNC(=O)CN1CCCC1=O)C(C)C | 106% (inactive) | – |
| C[C@@H]1CC[C@H]2[C@@H](C)C(=O)O[C@@H]3O[C@@]4(C)CC[C@H]1[C@]32OO4 | 112% (inactive) | – |
| Cc1[nH]nc2ccc(-c3cncc(OC[C@@H](N)Cc4c[nH]c5ccccc45)c3)cc12 | 89% (inactive) | – |
| C[C@@H]1O[C@@H](O[C@@H]2C=C3CC[C@@H]4[C@@H](CC[C@]5(C)[C@H](c6ccc(=O)oc6)CC[C@@]45O)[C@@]3(C)CC2)[C@H](O)[C@H](O)[C@H]1O | – | 0.0083 µM (active) |
| CC[C@@]1(O)C(=O)OCc2c1cc1n(c2=O)Cc2cc3ccccc3nc2-1 | – | 0.296 µM (active) |
| NC1=NC(=O)N2CC12 (stereo unspecified) | – | 9.35 µM (active) |
| CC1=C(O)C(=O)C=C2C1=CC=C1[C@@]2(C)CC[C@@]2(C)[C@@H]3C[C@](C)(C(=O)O)CC[C@]3(C)CC[C@]12C | – | 0.662 µM (active) |
| COCC1(CO)C(=O)C2CCN1CC2 (stereo unspecified) | – | 3.32 µM (active) |
| CN1CCN(c2ccc([N+](=O)[O-])c3no[n+]([O-])c23)CC1 | – | 8.33 µM (active) |
| O=C(N[C@@H](COc1ccc2[nH]c(=O)[nH]c2c1)c1ccccc1)c1cccn(Cc2ccc(F)c(F)c2)c1=O | – | 18.7 µM (active) |
| COc1cc([C@@H]2c3cc4c(cc3[C@@H](O)C3COC(=O)C32)OCO4)cc(OC)c1O (stereo partly specified) | – | 0.0132 µM (active) |
| COc1ccc2c(c1)[C@]13CCCCC1C(C2)N(C)CC3 (stereo partly specified) | 79.4% (inactive) | – |
| C[C@]12COC(=O)C[C@@H]1CC[C@@H]1[C@H]2CC[C@@]2(C)[C@H]1CC[C@]2(C)O | 102% (inactive) | – |
| CCOP(=O)(OCC)C(C)NC(=O)N(CCCl)N=O (stereo unspecified) | 115% (inactive) | – |
| CSCC[C@@H](NC(=O)[C@@H](Cc1ccccc1)NC(=O)CNC(=O)CNC(=O)[C@@H](N)Cc1ccc(O)cc1)C(=O)O | 157% (inactive) | – |
| CCC(=O)OC1CCC2C3CCC4=CC(=O)CC[C@@]4(C)C3CC[C@]12C (stereo partly specified) | 97% (inactive) | – |
| CCN1CCN(C(=O)Cc2ccc(Nc3ncc(F)c(Nc4ccc(C(=O)Nc5ccccc5Cl)cc4)n3)cc2)CC1 | – | 1.87 µM (active) |
| O=C(O)CNC(=O)c1c(O)c2ccccc2n(Cc2ccccc2)c1=O | 102% (inactive) | – |
| COc1ccc2c(c1)CN(C)CC2c1ccc(Cl)c(Cl)c1 (stereo unspecified) | – | 13.2 µM (active) |

Assay: Quantitative High-Throughput drug screen in 47 multiple myeloma cell lines against the NCATS MIPE library collection: KMS34_JCRB cell viability assay (AID 1918985);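 on viability, percent of control: 100% = DMSO-only wells and 0% = media-only wells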
Conditions: KMS34 myeloma viability, CellTiter-Glo ATP luminescence, 48 h; series mostly up to 45.8 µM; viability, percent of control: at the top concentration
In short: as §1

| Compound | viability, percent of control | Potency |
| --- | --- | --- |
| CCCC[N+]1(C)[C@H]2CC(OC(=O)[C@H](CO)c3ccccc3)C[C@H]1[C@H]1O[C@H]12 (stereo partly specified) | 115% (inactive) | – |
| N#C[C@H](O[C@@H]1O[C@H](CO[C@@H]2O[C@H](CO)[C@H](O)[C@H](O)[C@H]2O)[C@H](O)[C@H](O)[C@H]1O)c1ccccc1 | – | 8.33 µM (active) |
| CN(C)NC(=O)CCC(=O)O | 73.3% (inactive) | – |
| CC(C)N(CCNC(=O)CN1CCCC1=O)C(C)C | 107% (inactive) | – |
| C[C@@H]1[C@H](O)[C@@H](C)C=CC=CCCC=CC=CC=CC=C[C@H](O[C@H]2O[C@@H](C)[C@H](O)[C@@H](N)[C@@H]2O)CC2O[C@](O)(C[C@@H](O)[C@H](O)CC[C@@H](O)C[C@@H](O)C[C@@H](O)CC(=O)O[C@H]1C)C[C@H](O)[C@H]2C(=O)O | 109% (inactive) | – |
| CC(=Cc1csc(C)n1)[C@@H]1C[C@H]2O[C@@H]2CCC[C@H](C)[C@@H](O)[C@@H](C)C(=O)C(C)(C)[C@@H](O)CC(=O)O1 | 23.3% (inactive) | – |
| C[C@@H]1CC[C@H]2[C@@H](C)C(=O)O[C@@H]3O[C@@]4(C)CC[C@H]1[C@]32OO4 | – | 2.96 µM (active) |
| Cc1[nH]nc2ccc(-c3cncc(OC[C@@H](N)Cc4c[nH]c5ccccc45)c3)cc12 | – | 1.32 µM (active) |
| O=C(Oc1ccc([N+](=O)[O-])cc1)N1CCN(Cc2cccc(Oc3ccccc3)c2)CC1 | 102% (inactive) | – |
| C[C@@H]1O[C@@H](O[C@@H]2C=C3CC[C@@H]4[C@@H](CC[C@]5(C)[C@H](c6ccc(=O)oc6)CC[C@@]45O)[C@@]3(C)CC2)[C@H](O)[C@H](O)[C@H]1O | – | 0.0332 µM (active) |
| CC[C@@]1(O)C(=O)OCc2c1cc1n(c2=O)Cc2cc3ccccc3nc2-1 | – | 0.209 µM (active) |
| NC1=NC(=O)N2CC12 (stereo unspecified) | 88.8% (inactive) | – |
| C[C@]12Cc3cn[nH]c3C[C@@H]1CC[C@@H]1[C@H]2CC[C@@]2(C)[C@H]1CC[C@]2(C)O | 88.6% (inactive) | – |
| CC1=C(O)C(=O)C=C2C1=CC=C1[C@@]2(C)CC[C@@]2(C)[C@@H]3C[C@](C)(C(=O)O)CC[C@]3(C)CC[C@]12C | – | 0.743 µM (active) |
| CC=C(C)C(=O)O[C@H]1C(C)=C2[C@@H]3OC(=O)[C@@](C)(O)[C@@]3(O)[C@@H](OC(=O)CCC)C[C@](C)(OC(C)=O)[C@@H]2[C@@H]1OC(=O)CCCCCCC | – | 0.0166 µM (active) |
| COCC1(CO)C(=O)C2CCN1CC2 (stereo unspecified) | – | 0.59 µM (active) |
| CN1CCN(c2ccc([N+](=O)[O-])c3no[n+]([O-])c23)CC1 | – | 14.8 µM (active) |
| O=C(N[C@@H](COc1ccc2[nH]c(=O)[nH]c2c1)c1ccccc1)c1cccn(Cc2ccc(F)c(F)c2)c1=O | 72.6% (inactive) | – |
| C[C@]12CCC(=O)C(O)=C1CC[C@@H]1[C@H]3CCC(=O)[C@@]3(C)CC[C@@H]12 | 102% (inactive) | – |
| COc1cc([C@@H]2c3cc4c(cc3[C@@H](O)C3COC(=O)C32)OCO4)cc(OC)c1O (stereo partly specified) | – | 0.0187 µM (active) |
| COc1ccc2c(c1)[C@]13CCCCC1C(C2)N(C)CC3 (stereo partly specified) | 107% (inactive) | – |
| C#CC1(O)CCC2C3CCC4=CC(=O)CCC4(C)C3CCC21C (stereo unspecified) | 116% (inactive) | – |
| C#C[C@]1(O)C=C[C@@H]2[C@@H]3CCC4=CC(=O)CC[C@@H]4[C@H]3CC[C@@]21CC | 88.3% (inactive) | – |
| CSCC[C@@H](NC(=O)[C@@H](Cc1ccccc1)NC(=O)CNC(=O)CNC(=O)[C@@H](N)Cc1ccc(O)cc1)C(=O)O | 109% (inactive) | – |
| CCC(=O)OC1CCC2C3CCC4=CC(=O)CC[C@@]4(C)C3CC[C@]12C (stereo partly specified) | 112% (inactive) | – |
| CCc1c(C(=O)C(N)=O)c2c(OCC(=O)O)cccc2n1Cc1ccccc1 | 129% (inactive) | – |
| CCN1CCN(C(=O)Cc2ccc(Nc3ncc(F)c(Nc4ccc(C(=O)Nc5ccccc5Cl)cc4)n3)cc2)CC1 | – | 4.18 µM (active) |
| O=C(O)CNC(=O)c1c(O)c2ccccc2n(Cc2ccccc2)c1=O | 98.2% (inactive) | – |
